Laboratory results from PubChem BioAssay AID708 (SRMLSC, 2007).
Out of some 65,000 compounds screened, fewer than 10 were called active.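 How the source made its calls: active means at 10 µM dose, initial 340 nm absorbance at least 2 fold that of control wells; inactive means change under 2 fold.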 The list is a sample of the results.

Assay: compound light absorbance at 340 nm, profiling panel, artefact control, biochemical, MLSMR library, data from PS, PMK, MK assays (AID 708);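 further: initial absorbance extrapolated from kinetic A340 decline of NADH oxidation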
Conditions: compound absorbance at 340 nm, fold over control; at 10 µM; stronger effect = higher value

Fold change, inactive:
N#Cc1c(N)n(CCOC(=O)c2ccc(Cl)cc2)c2nc3ccccc3nc12 1.01
CCc1cc(=O)oc2cc(C)cc(OC(C)C(=O)O)c12 (stereo not drawn) 1.04
O=c1[nH]nc(CSCc2ccccc2Cl)[nH]1 1.04
Cn1c(=O)n(C)c2cc(CNc3ccc(N4CCOCC4)c(C(=O)O)c3)ccc21 1
O=C(Cn1c(=O)sc2ccccc21)Nc1ccc2c(c1)OCCO2 1.01
Cc1ccc(S(=O)(=O)NCc2cn3ccsc3n2)c(C)c1 0.97
CCOc1ccc(OCC)c(NC(=O)C(NS(=O)(=O)c2ccc3c(c2)oc(=O)n3C)C(C)C)c1 (stereo not drawn) 0.97
COCC(C)N=CC1=C(O)CC(C)(C)CC1=O (stereo not drawn) 0.95
NC(=O)CSc1c[nH]c2ccccc12 1.01
COc1ccc(NC(C)=O)cc1NC(=O)CN1CCN(c2ccccn2)CC1 0.97
CCN1CCN(c2ncnc3c2oc2nc(C)c4c(c23)CC(C)(C)OC4)CC1 0.99
COc1ccc2nc(NC(=O)c3ccc(Br)s3)sc2c1 1.1
CCOC(=O)c1c(N)c(C#N)nn1-c1ccccc1C(=O)OC 1
Cc1nnc(SCc2cc(=O)[nH]c(N3CCN(Cc4ccccc4)CC3)n2)s1 1.01
O=C(Nc1ccccc1)c1cccnc1Nc1ccccc1 1.1
CCN(Cc1nc2ccccc2c(=O)[nH]1)Cc1cc(=O)oc2cc(C)c(C)cc12 1.01
CC(C)C(=O)Nc1c(C(=O)c2ccc(F)cc2)oc2ccccc12 1.11
Cc1ccc(S(=O)(=O)NCC(=O)N(CC(=O)NC2CCCCC2)Cc2ccco2)cc1 0.98
Cc1ccc(C)c(N2CCN(S(=O)(=O)c3ccc4c(c3)oc(=O)n4C)CC2)c1 0.98
C=CCNc1ncnc2ccc(Br)cc12 1.1
O=C(CSc1nnc(-c2cccs2)n1Cc1ccco1)c1ccc2c(c1)OCO2 1.08
CC(C)(C)NC(=O)Cn1nnc(-c2ccccc2Cl)n1 1.03
ON=C1/C(=N\O)CC2(C/C1=N/O)OCCO2 0.99
COC(=O)CNC(=O)c1ccc2c(c1)S(=O)(=O)c1ccccc1C2=O 1.02
CCOC(=O)c1oc2ccccc2c1NC(=O)c1cccs1 1.02
CC(C)Oc1ccc(C2NC(=O)NC2=O)cc1 (stereo not drawn) 1
O=C(CS(=O)(=O)Cc1ccccc1)Nc1cccnc1 1.08
CCOC(=O)c1c(NC(=O)CCC(=O)NCc2ccco2)sc2c1CCCC2 1.03
CCCc1cc(=O)[nH]c(SCC(=O)OCc2ccccc2)n1 1.02
CCOC(=O)C1=C(C)N=c2s/c(=C\C(=O)OC)c(=O)n2C1c1ccc(OC)cc1 (stereo not drawn) 1.09
CCOC(=O)C1CCCN(Cc2nc(N)nc(Nc3ccc(C)cc3)n2)C1 (stereo not drawn) 1
CN(C)CCNC(=O)C(C(=O)c1ccccc1)n1ccccc1=O (stereo not drawn) 1.03
COCCNC(=S)c1ccc(OC)cc1 1.01
CCOC(=O)CSc1nnc(-c2cccc(Br)c2)o1 1.02
N#Cc1nc(N)nc(N(c2ccccc2)c2ccccc2)n1 1
Cc1ccccc1N1C(=O)C2ON(c3ccccc3)C(c3ccncc3)C2C1=O (stereo not drawn) 0.99
O=C(CCN1C(=O)c2ccccc2C1=O)NCCN1CCOCC1 0.99
COc1ccccc1-c1cc(C(=O)NCCCn2ccnc2)no1 0.99
NC(=O)Cn1c(=O)oc2ccccc21 0.97
O=C(Cn1c(=O)sc2ccccc21)Nc1nc2c(s1)CCCC2 1.03
O=C(Cn1nc(C(F)(F)F)c2c1CCC2)NCc1ccc(F)cc1 1.04
Cc1ccc(Oc2ccc(N)cc2)cc1 1.02
CCOC(=O)N1CCN(C(=O)CSc2nnc(-c3c[nH]c4ccccc34)n2CCOC)CC1 1.06
Cc1ccc(N2CCN(S(=O)(=O)N(C)C)CC2)cc1Cl 1.01
O=S(N1CCCCCC1)C12CC3CC(CC(C3)C1)C2 (stereo not drawn) 0.99
CC(C)OC(=O)CN1C(=O)c2ccccc2C1=O 1.01
CCS(=O)(=O)N1CCC(C(=O)N2CCN(c3ccccc3)CC2)CC1 1.02
CC1(C)CC(=O)c2sc(N)nc2C1 1.11
O=C(NCc1ccco1)c1cnn2c(C(F)(F)F)cc(-c3ccco3)nc12 1.04
CC1CCCN(c2ccc(C(=O)NCCc3ccccc3)cn2)C1 (stereo not drawn) 1.04
O=C(c1ccc2c(c1)C(=O)N(c1ccc(Cl)cc1)C2=O)N1CCN(c2ccccn2)CC1 1
Cc1ccc2c(c1)c1ncn(CCC3=CCCCC3)c(=O)c1n2C 1
CCNc1nc(SCCOc2ccccc2)nc(N(C)C)n1 1.04
CCC(C(=O)NC1CCCC1)N(C(=O)c1snc(C(N)=O)c1N)c1ccc2c(c1)OCCO2 (stereo not drawn) 1.1
COc1ccc(C(=O)N(CCN2CCOCC2)CC(=O)NC2CCCC2)cc1OC 0.98
OCCCN1c2ccccc2Nc2nnc(-c3ccccc3)cc21 1.04
COc1ccccc1-c1cc(C(=O)N2CCCCC2)no1 1.02
Cc1ccc2nc(-c3ccc(SCC(=O)Nc4cc(C)on4)nc3)[nH]c2c1 1.14
CCNS(=O)(=O)c1ccc(NC(=O)Nc2cccc(OC)c2)cc1 1.06
O=C(NC1CCCC1)c1ccc(Br)s1 1.03
CCOC(=O)CSc1nnc(CNC(=O)Cc2ccccc2)n1-c1ccccc1OC 0.99
CCOc1ccc(C(CC(=O)O)NC(=O)COc2ccccc2)cc1 (stereo not drawn) 1.03
CCCC1C(c2ccccc2)C(C#N)(C#N)C2(C#N)CC1(N)NC2=O (stereo not drawn) 1.02
C#CCNc1nc(C(C)C)nc2c1nnn2Cc1ccccc1F 1.04
CN(C)/C=C1\C=C(c2ccccc2)OC1=O 1.21
O=C(c1cnn2ccccc12)N1CCc2ccccc21 1.12
CCOc1ccc(Cn2nnc(C(=O)Nc3ccc(OC)cc3OC)c2N)cc1 0.98
COc1ccc(NC(=O)c2cccc(NC(=O)c3ccco3)c2)c(OC)c1 1.07
O=C(NCCc1ccccn1)c1ccc(COc2ccccc2)o1 0.98
CCOC(=O)C1CCN(C(=O)Nc2ccc(Cl)cc2)CC1 1.01
COc1cccc(N(CC(=O)NC2CCCC2)C(=O)Cn2nnc(-c3ccc(C)cc3)n2)c1 1.01
Cc1nc(SCC(=O)Nc2cc(C)on2)c2c3c(sc2n1)CCCC3 1.02
CC1CCN(Cc2nc3c(c(=O)n(C)c(=O)n3C)n2CCc2ccccc2)CC1 0.98
NC(=O)COc1ccc2c3c(c(=O)oc2c1)CCCCC3 1.15
CCc1cc(=O)oc2cc(OCC(=O)N3CCCc4ccccc43)ccc12 1.08
CCOC(=O)N1CCC(NC(=O)CCc2cn(C)c3ccccc23)CC1 0.98
Cc1ccnc(N2C(=O)c3ccccc3C2Nc2ccc3c(c2)OCCO3)c1 (stereo not drawn) 1.06
CCOc1ccc(-c2cn(S(=O)(=O)c3cccc4nsnc34)nc2N)cc1 0.98
c1ccc(-n2ncc3c2ncn2c(CSc4nc5ccccc5s4)nnc32)cc1 1.06
c1ccc2c(CNn3cnnc3)cccc2c1 1.05
Cc1ccc(C(=O)NCC2CCCO2)o1 (stereo not drawn) 1.04
CCn1c(CSc2nncn2-c2ccc(OC)cc2)nc2cc(S(=O)(=O)N(C)C)ccc21 0.96
CC(C)(O)C#Cc1ccc(C(=O)N2CCC(C(N)=O)(N3CCCCC3)CC2)cc1 1.04
CCN(CC)S(=O)(=O)c1ccc2nc(COC(=O)c3n[nH]c4ccccc34)[nH]c2c1 1.03
COc1cccc(-c2nnc(NC(=O)c3ccc(S(=O)(=O)N(CC(C)C)CC(C)C)cc3)o2)c1 1.06
CC12COC3(C(=O)Nc4ccc(Cl)cn4)CC1CCC32C (stereo not drawn) 1.04
Cc1nc(N2CCCC2C(=O)O)c2oc3ccccc3c2n1 (stereo not drawn) 1.02
CCCCN(CC)CCCNC(=O)CS(=O)(=O)Cc1nc(-c2cccc(OC)c2)oc1C 1
CC(=O)Nc1cccc(Oc2cc(C#N)c(C#N)cc2N2CCOCC2)c1 1.1
Cn1c2ccccc2c2c(C(=O)N3CCN(c4ccc(F)cc4)CC3)cn(C3CCCC3)c(=O)c21 1.05
COc1ccc(CCNS(=O)(=O)c2ccc(C(=O)NCc3ccco3)cc2)cc1OC 0.99
Cc1ccc(S(=O)(=O)NC(C)C(=O)Nc2ccccc2C(=O)N2CCCC2)cc1 (stereo not drawn) 0.96
COc1ccc(-n2nnnc2SCC(=O)c2ccc(OC)c(OC)c2)cc1 1.03
Cn1cnc2c1c(=O)n(Cc1c(Cl)cccc1Cl)c(=O)n2C 1.04
Cc1cc(C(=O)NCCCc2ccccc2)no1 1
COc1ccc(C(=O)Cn2nnc(-c3ccc(N4CCOCC4)cc3)n2)cc1OC 1
CCOc1cccc(-c2nn3c(-c4ccccn4)nnc3s2)c1 1.01
O=C(CN1CCN(C(=O)c2ccco2)CC1)Nc1ccc(Cl)c(C(F)(F)F)c1 1
